The source of these data is PubChem BioAssay AID818 (SRMLSC, 2007).

About 2,100 (1.5%) of roughly 140,000 compounds were called active. The sample holds actives, similar compounds and a random draw of the others, so the mix is not that of the screen. A number with no mark means an inactive call.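 How the source made its calls: active means viability at or under a set limit, the compound median less 4 SD (cut at about 6% in these data); inactive means the rest.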

The term viability denotes a read-out of living cells in per cent, often relative to untreated cells.

A short description of the assay: primary screen for growth suppressors in beta-catenin knockout HCT116 cells (colon tumor, human) (AID 818).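 Further: 0% = Hyamine 1622 control at 20 µM and 100% = untreated cell control.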 The note with it: CellTiter-Glo, 60 h, at 10 µM, stronger effect = lower value. Background: Cellular ATP, detected with luciferase, serves as a proxy for viable cell number.
In the case of `CC(C)C(=O)Nc1cccc(NC(=O)c2ccc([N+](=O)[O-])cc2Cl)c1`, the viability is 96%. Take `CN(CC(=O)Nc1ccc(S(=O)(=O)N2CCCC2)cc1)Cc1ccc(Cl)c(Cl)c1`: the viability is 65.4%. For the compound `N#CCSc1nc2ccccc2c(=O)n1-c1ccccc1`, the viability is 101%. Take `COc1ccc(C(CC(=O)O)NC(=O)Cc2ccccc2)cc1` (configuration not stated): the viability was 96.5%. In the case of `CCCC1OC23CCCCC2C(C#N)(C#N)C1(C#N)C(=N)O3` (configuration not stated), the viability was 85.5%.

Consider `CCCCCC(=O)Nc1ccc(C(=O)N/N=C/c2ccc([N+](=O)[O-])cc2)cc1`, for which the viability was 4.26% (active). Regarding `c1ccc2c(c1)CSc1sccc1C2=C1CCNCC1`, the viability was 3.31% (active).

As for `COC(=O)CN1C(=O)C(O)=C(C(C)=O)C1c1ccc([N+](=O)[O-])cc1` (configuration not stated), the viability was 86.9%. Take `COc1ccc(CCNc2cc(C)nc3c(-c4ccc(Cl)cc4)c(C)nn23)cc1OC`: the viability is 74.8%. As for `O=C(Nc1ccc2c(c1)OCCO2)c1ccncc1`, the viability is 100%. Take `Cc1coc2c(O)cc3c(c12)OC1(N2CCCCC2)C(=O)NCCCC31` (configuration not stated): the viability was 2.34% (active). For the compound `CCCn1c(=O)c2c(C(F)(F)F)cc(-c3cccs3)nc2n(CCC)c1=O`, the viability was 90%. Under `N=c1c2c(-c3ccccc3)c(-c3ccccc3)n(Cc3ccccc3)c2ncn1CCCO` stands 1.54% (active). As for `Oc1c(Cl)cc(Cl)c(Cl)c1Cc1c(O)c(Cl)cc(Cl)c1Cl`, the viability is 4.83% (active). To `COc1ccc(C2COC(=O)C2=N)c(NC(=O)c2ccccc2)c1` (configuration not stated) belongs 79.1%; to `O=C(COC(=O)/C=C/c1ccc(S(=O)(=O)N2CCCCCC2)cc1)NCc1ccccc1Cl`, 106%; to `COc1cc(NC(=O)Nc2ccc(C)cc2)cc([N+](=O)[O-])c1`, 86.1%. `c1ccc2cc3c(NCCN4CCOCC4)ccnc3cc2c1`: the viability was 2.37% (active). To `O=C(Cc1ccc(Cl)c(Cl)c1)Nc1ccc(SC(F)F)cc1` belongs 35.8%; to `CCCCOc1ccc(C(=O)NCc2ccncc2)cc1`, 70.7%. Consider `CCC1C(=O)c2ccccc2N(C)C1=O` (configuration not stated), for which the viability is 88.1%. To `CCOC(=O)NN1C(=O)c2ccccc2NC1c1cccc(O)c1` (configuration not stated) belongs 106%; to `CC(=O)NC(C)c1nc2ccccc2n1Cc1ccccc1F` (configuration not stated), 102%; to `CSc1nc2ccccc2cc1/C=C(\C#N)c1ccc(Cl)cc1Cl`, 4.22% (active). Under `Oc1c(Br)cccc1/C=N/Nc1c(F)c(F)c(F)c(F)c1F` stands 51%; under `Cn1c(C(=O)NCCN2CCc3ccccc3C2)cc2c(=O)[nH]c3ccccc3c21`, 87.4%; under `C/C(=N\NC(=O)Cc1ccc(Cl)cc1)c1ccccn1`, 4.96% (active). Take `O=C(Nc1c2c(nc3ccccc13)CCCC2)c1ccccc1Br`: the viability is 83.6%. For the compound `CCOc1ccc(NC(=O)CCC(=O)N/N=C/c2ccc([N+](=O)[O-])s2)cc1`, the viability was 5.45% (active). Under `COCCn1c(SCC(=O)Nc2ccc3c(c2)CCC3)nc2ccccc2c1=O` stands 81.5%; under `CCOC(=O)c1c(C)[nH]c(=S)c(C#N)c1-c1ccccc1`, 101%. For the compound `Cc1cc(C(=O)NNC(=S)NC(C)c2ccccc2)cs1` (configuration not stated), the viability was 88.5%. Take `COc1cccc(NC(=O)Cc2ccc(C)cc2)c1`: the viability was 99.6%. To `Cc1ccc(/C=N/NC(=O)C2=NNC(c3ccccc3)(c3ccccc3)C2)c(O)c1` belongs 4.68% (active). To `N#C/C(=C(/O)COc1cccc2ccccc12)c1nc2ccccc2[nH]1` belongs 79.3%. Under `CCCCCC(=O)Nc1ccc(S(=O)(=O)Nc2ccc(Cl)nn2)cc1` stands 102%; under `COC(C(=O)Nc1ccc(C(C)=O)cc1)c1ccccc1` (configuration not stated), 85.5%; under `Cc1ccc2c(CC(=O)NCc3cccs3)coc2c1`, 102%. With `Cc1[nH]n(-c2cccc(Cl)c2)c(=O)c1/C=N/n1c(C)nc2ccccc2c1=O`, the viability is 85.9%. As for `CCNS(=O)(=O)c1ccc(NC(=O)c2cncc(Br)c2)cc1`, the viability is 97.6%. Take `COc1cccc(CNCCc2c[nH]c3ccccc23)c1OCc1ccccc1F`: the viability is 0.88% (active). Turning to `O=S(=O)(NCC1CCCO1)c1cnc(Cl)c(Cl)c1` (configuration not stated), the viability was 69.3%. Under `CCOC(=O)C1=C(C)N=c2s/c(=C\C(=O)OC)c(=O)n2C1c1ccc(OC)cc1` (configuration not stated) stands 98.8%. As to `NS(=O)(=O)c1ccc(NC(=O)COC(=O)C2(c3ccc(F)cc3)CCCC2)cc1`, the viability is 82.7%. In the case of `N#Cc1cccc(NC(=O)COC(=O)c2ccccc2C(=O)c2ccc(Cl)c([N+](=O)[O-])c2)c1`, the viability was 3.2% (active). Consider `CC(=O)Nc1ccc(NC(=S)NC(=O)c2ccc([N+](=O)[O-])c(C)c2)cc1`, for which the viability is 93.3%. For the compound `CCOC(=O)c1cc2n(c1C)-c1ccccc1C2=O`, the viability is 90.9%.

In the case of `CC1=CC(C)(C)Nc2ccc(OC(=O)C(Cc3ccccc3)N3C(=O)C4CCCCC4C3=O)cc21` (configuration not stated), the viability is 44.7%. As for `O=C(O)c1ccccc1-c1ccccc1C(=O)Nc1cccc2ccccc12`, the viability was 90.2%.

As for `C/C(CCC(=O)OC[C@H]1O[C@H](C#Cc2ccccc2)C=C[C@@H]1Oc1ccc(C)cc1)=N\OC[C@@H](O)[C@H]1O[C@@H]2OC(C)(C)O[C@@H]2[C@H]1O`, the viability is 86.2%. As for `O=C(CSc1nc2ccccc2[nH]1)N/N=C/C=C\c1ccccc1[N+](=O)[O-]`, the viability was 57.4%. As for `CN1CCN(CCCNC(=O)c2cc3c(=O)oc4ccccc4c3s2)CC1`, the viability was 92%. Turning to `CCC(C)(C)C1CCC(=NNC(=O)c2ccc(Br)o2)CC1` (configuration not stated), the viability was 94.6%. As to `O=C1NC(=Nc2ccc(Cl)cc2)SC1Cc1cccc(Cl)c1Cl` (configuration not stated), the viability was 101%.

On to `CCN(/N=C/c1ccc(N(C)C)cc1)c1nc2ccccc2[nH]1`, for which the viability is 87.6%. Consider `Clc1cccc(CN2COc3c(cc(Cl)c4cccnc34)C2)c1`, for which the viability is 3.67% (active). For `O=C(/C=C/c1ccccc1)c1ccccc1O`, the viability is 83.6%. For the compound `Cc1c(Cl)c([N+](=O)[O-])nn1CCCC(=O)Nc1cc(Cl)ccc1Cl`, the viability was 91.2%.

Turning to `C=CCOc1c(Br)cc(/C=N\n2nnnc2N)cc1OC`, the viability was 85.3%.

Turning to `CCOc1ccccc1C1CC(c2cccc(NS(C)(=O)=O)c2)=NN1C(=O)c1ccccc1` (configuration not stated), the viability is 79.6%.

As for `Cc1cccc(NC(=O)c2sc(-c3ccccc3)nc2-c2ccc([N+](=O)[O-])cc2)c1`, the viability is 80.5%. Consider `Cn1cc([N+](=O)[O-])c(C(=O)Nc2cnn(Cc3ccc(F)cc3)c2)n1`, for which the viability is 8.14%. For `O=C(NC1CCN(Cc2ccccc2)CC1)c1c(F)cccc1F`, the viability was 93.9%. Regarding `Cc1cccc(OCC(=O)NC(=S)Nc2ccccc2N2CCOCC2)c1`, the viability is 98.4%. Under `Cc1cc(C)c2nc(SCCC#N)nc(C)c2c1` stands 109%; under `COc1ccc(CN2CN(C(C)C)CSC2=S)cc1`, 5.75% (active); under `NNc1nc2c(Cl)cccc2s1`, 83.6%. With `Oc1ccc(/C=N/NC2=NCCCCC2)c(O)c1`, the viability was 94.7%. For the compound `Cc1csc(NC(=O)CN2CCCCCC2)n1`, the viability is 93.4%.

Take `CCOC(=O)c1ccccc1N1C(=O)C2Sc3[nH]c(=O)sc3C(/C=C/c3ccccc3)C2C1=O` (configuration not stated): the viability was 91.4%.

For `O=C(NNc1ccccc1Cl)C(O)(c1cccc(C(F)(F)F)c1)c1cccc(C(F)(F)F)c1`, the viability is 3.21% (active). To `O=C(Nc1cccc(Cl)c1)Nc1ccccc1NS(=O)(=O)c1cccs1` belongs 71.1%; to `COc1cc(OC)cc(C(=O)N[C@H](C(=O)OCC(=O)NC(C)c2ccccc2)C(C)C)c1` (some centres not stated), 83.7%. In the case of `Cc1ccccc1C(CC(=O)c1cccs1)C(C#N)C#N` (configuration not stated), the viability was 2.37% (active).

Take `COc1ccc(C(CCN(Cc2ccc(OC)c(OC)c2)C(=O)CCl)c2ccccc2)cc1` (configuration not stated): the viability is 1.9% (active). On to `COc1ccc(Nc2cc(C)nc(-n3nc(C)cc3C)n2)cc1`, for which the viability was 15.2%. Under `COc1ccc(C(=O)Nc2c(Cl)cc(Cl)cc2C(=O)N2CCC(C)CC2)cc1` stands 77.2%; under `C=C1c2cc(CC)ccc2NC(=O)N1c1ccc(C)cc1`, 98.3%; under `Fc1ccc2c(c1)C(c1cccnc1)=NNC(c1cccs1)=N2`, 40.4%. `CC(C)n1c(C(O)c2ccccc2)nc2ccccc21` (configuration not stated): the viability was 110%. With `COc1ccc(O[C@H]2C=C[C@@H](c3ccccc3)O[C@@H]2CO/N=C/C[C@@H]2C=C[C@H](OC(C)=O)[C@@H](COC(C)=O)O2)cc1`, the viability was 88.8%.

Take `COc1ccccc1N1CCN(C(=O)CN(Cc2ccc(Cl)cc2)S(C)(=O)=O)CC1`: the viability was 68.4%.

For the compound `CCOc1ccc2nc(Nc3nc4ccc(NC(C)=O)cc4s3)sc2c1`, the viability was 74.6%. With `O=C(c1ccc(S(=O)(=O)c2ccccc2)cc1)N1CCCCCC1`, the viability was 93.2%.

`NS(=O)(=O)c1ccc(N=Cc2ccc(Br)s2)cc1`: the viability is 101%. In the case of `CCCNC(=O)OC[C@H]1O[C@H](CCO/N=C/[C@@H](NS(=O)(=O)c2ccc(C)cc2)[C@H](C)/C=C/CC(=O)OC)C=C[C@@H]1Oc1ccc(OC)cc1`, the viability was 0.62% (active). Take `CCCCOc1ccc(C(=O)NN2CCN(C)CC2)cc1`: the viability is 87.1%. `CCCC(NS(=O)(=O)c1ccc(OC)cc1)C(=O)O` (configuration not stated): the viability is 92.4%.

As to `C/C(=N\NC(=O)c1cc2c(s1)CCC(C)C2)c1cccnc1` (configuration not stated), the viability was 66.6%.

`N=c1c2c(-c3ccccc3)c(-c3ccccc3)oc2ncn1Cc1ccco1`: the viability is 59.7%.

For `O=C(NCCCO)/C(=C\C=C\c1ccccc1)NC(=O)c1ccccc1Cl`, the viability is 94%. With `Cc1cccc(-n2c(C)cc(/C=N\NC(=O)c3cccs3)c2C)c1`, the viability is 60.6%. Consider `CCc1ccc2c(c1)C1(NN=C(c3ccccc3)S1)C(=O)N2` (configuration not stated), for which the viability was 4.17% (active). In the case of `S=C(Nc1cccc(Cl)c1)Nc1ccc2cn[nH]c2c1`, the viability is 77.5%. As to `CCC1CCc2c(sc(NC(C)=O)c2C#N)C1` (configuration not stated), the viability was 101%. On to `COc1ccc(Cl)cc1-n1c(C)cc(C(=O)OCC(=O)N2CC(=O)Nc3ccccc32)c1C`, for which the viability is 69.3%. With `Cc1cc2oc(=O)cc(CN3CCN(S(=O)(=O)c4cccs4)CC3)c2cc1C(C)C`, the viability is 76.9%.
